Reference: PubChem BioAssay AID2174 (The Scripps Research Institute Molecular Screening Center, 2009)
About 500 (0.16%) of roughly 320,000 compounds were called active. The full list was thinned out, with actives kept by preference. Values without a mark were called inactive.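 How the source made its calls: active means inhibition above the mean of all tested compounds plus 3 SD, set per campaign (cut at about 14% in these data); inactive means the rest.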

Target: Acyl-protein thioesterase 1 (Homo sapiens) (UniProt O75608)
Assay: inhibition of human lysophospholipase 1 – biochemical, fluorescence polarization, FP-Rh probe ABPP, counter-screen for PME1 inhibitor project, primary screen (AID 2174);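 further: inhibitors block serine hydrolase probe labeling of LYPLA1 so polarization falls; 0% = enzyme with DMSO and 100% = wells lacking LYPLA1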
Details: recombinant LYPLA1, FP-Rh probe fluorescence polarization; at 5.9 µM; active compounds read high

Acyl-protein thioesterase 1 (Homo sapiens), sequence (O75608 whole entry, looked up): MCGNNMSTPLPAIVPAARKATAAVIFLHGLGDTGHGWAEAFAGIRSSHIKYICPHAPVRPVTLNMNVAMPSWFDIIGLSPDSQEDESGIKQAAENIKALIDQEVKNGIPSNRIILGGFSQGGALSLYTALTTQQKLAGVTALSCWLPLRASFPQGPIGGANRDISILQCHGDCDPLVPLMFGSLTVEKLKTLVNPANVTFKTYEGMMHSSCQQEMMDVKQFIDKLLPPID

Compared with `Cn1ccc(=NC=C(C#N)C#N)c2ccccc21`, `CCOc1ccc2ccccc2c1/C=N/NC(=O)c1c(C)cc(C)[nH]c1=O` is lower in inhibition: -3.88% for the first, -5.43% for the second.

Going from `CN(C)c1ccc(N/C=C/C(=O)C(F)(F)F)cc1` to `CC(=O)Nc1ccc(C(=O)N(C2=NC(C)CS2)c2ccc(Cl)cc2)cc1` (centres undefined), the inhibition falls from -5.36% to -16.3%.

Going from `CCN(CC)C(=O)CSc1ncnc2c1cnn2-c1ccccc1` to `CCc1c(SCCC(=O)O)nc2ccccc2c1C`, the inhibition rises from -1.45% to 2.67%.

Compared with `COc1ccc(/C=C2\CCCC3C2=NN(C(=O)c2scnc2C)C3c2ccc(OC)cc2)cc1` (centres undefined), `COc1ccc(CNC(=O)C(=O)NCC2OCCN2C(=O)c2ccc(OC)cc2)cc1` (centres undefined) is lower in inhibition: -3.35% for the first, -3.36% for the second.

Going from `CCCN(CCC)C(=O)C1c2ccccc2Oc2ccccc21` to `O=C(Cc1ccccc1F)NC1CCSc2ccccc21` (centres undefined), the inhibition falls from -1.51% to -2.96%.

Going from `O=C(O)CCS(=O)(=O)c1ccc(-c2ccccc2)cc1` to `NS(=O)(=O)c1ccc(NC(=S)NNC(=O)c2cccs2)cc1`, the inhibition rises from -0.07% to 0.82%.

Compared with `COC(=O)[C@@H]1CC[C@H](C)[C@@H](c2ccc(C)cc2)N1C(=O)c1ccc(/C=N/O[C@H](C)c2cn([C@@H]3COC[C@H]3O)nn2)cc1`, `CCOc1ccc(C(=O)NCC(=O)N2CCN(c3ccc(C(F)(F)F)cn3)CC2)cc1` is higher in inhibition: -1.13% for the first, 2.56% for the second.

First: COCCCN(C(=O)CSCc1ccc(C)cc1)c1c(N)n(Cc2ccccc2)c(=O)[nH]c1=O
Second: Cc1ccc(OCc2cc(C(=O)N(C)CCc3ccccc3)no2)cc1C
The inhibition of the first is lower: -5.33% for the first, 2.48% for the second.

Compared with `Cc1ccccc1NC(=O)NC1(C(=O)N2CCCC2)CCCCC1`, `Cc1cccc(N2CCC(NCc3c(C(=O)N4CCCCC4)nc4c(C)cccn34)CC2)c1` is lower in inhibition: 5.72% for the first, 0.61% for the second.

Compared with `CCN1C(=O)/C(=c2\s/c(=C3\Sc4ccccc4N3C)c(=O)n2C)N(C)C1=S`, `CCCCN1C(=O)/C(=C2/Sc3ccc(Cl)cc3N2CC)SC1=S` is higher in inhibition: -0.75% for the first, 2.19% for the second.

Compared with `CC(C)c1ccc(S(=O)(=O)N2CCN(C(=O)CN3C(=O)NC(C)(c4ccccc4)C3=O)CC2)cc1` (centres undefined), `COc1ccccc1N1CCN(C(=O)c2ccc(Cl)c(S(=O)(=O)N3CCCC3)c2)CC1` is higher in inhibition: 0.26% for the first, 1.54% for the second.

Compared with `Cc1ccccc1C(=O)NC(=S)NC1CC1`, `CCC(Cc1ccccc1)NC(=O)C1CCCCC1` (centres undefined) is higher in inhibition: -2.2% for the first, -0.48% for the second.

Compared with `Cc1c(C(=O)NCCN2C(=O)S/C(=C\c3cccs3)C2=O)cccc1[N+](=O)[O-]`, `CCNC(=O)CC1C(=O)N(c2ccc(F)cc2)C(=O)N1Cc1cccs1` (centres undefined) is higher in inhibition: -7.3% for the first, 1.31% for the second.

Going from `COc1ccc(S(=O)(=O)N(CCCN2CCCC2=O)Cc2cc3c(C)ccc(C)c3[nH]c2=O)cc1` to `COc1ccc(S(=O)(=O)N/N=C\c2ccc(OC)c(COc3ccc(C)cc3[N+](=O)[O-])c2)cc1`, the inhibition rises from -0.26% to 3.24%.

Compared with `COc1cc(OC)cc(C(=O)NNC(=O)CNC(=O)c2ccc(Br)o2)c1`, `COc1ccccc1C(=O)NC(CCSC)C(=O)NNC(=O)c1ccccc1C` (centres undefined) is higher in inhibition: -3.43% for the first, 2.08% for the second.

First: O=C(NCCCN1CCCCC1)C1CCCN(c2ncnc3c2nc2n3CCCCC2)C1 (centres undefined)
Second: O=C(NCc1ccccc1Cl)C1CCN(c2ncnc3c2nc2n3CCCCC2)CC1
The inhibition of the first is higher: 4.5% for the first, 3.58% for the second.

Compared with `O=C(COC(=O)CCOc1ccccc1)Nc1cc(S(=O)(=O)N2CCCCC2)ccc1Cl`, `CCN(CC(=O)Nc1c(F)cccc1F)C(=O)c1ccc(S(=O)(=O)N2CCCCC2)cc1` is higher in inhibition: -5.97% for the first, 0.21% for the second.

Compared with `Cc1ccc(N2CCN(/N=C/c3cccs3)CC2)cc1`, `O=C1COc2ccc(NC(=O)N3CCN(c4ccc(F)cc4)CC3)cc2N1` is lower in inhibition: 2.05% for the first, -0.21% for the second.

Going from `Cc1ccsc1/C=C1\SC(N2CCOCC2)=NC1=O` to `CCN(CC)S(=O)(=O)c1ccc(N2CCOCC2)c(NC(=O)c2ccc(=O)n(C)n2)c1`, the inhibition rises from -3.19% to 3.13%.

First: CCCCc1nc2cc(C(=O)N3CCCCC3CCO)ccc2o1 (centres undefined)
Second: Cc1[nH]c2ccc(C(=O)N3CCN(C)CC3)cc2c1C
The inhibition of the first is lower: -0.28% for the first, 2.14% for the second.

Compared with `O=C(NCCc1ccccc1)C(=O)NCC1OCCN1S(=O)(=O)c1cccs1` (centres undefined), `COc1cccc(NC(=O)C2CCCN2C(=O)OCc2ccccc2)c1` (centres undefined) is lower in inhibition: 2.86% for the first, 1.14% for the second.

Going from `O=C(CCCn1c(SCC(=O)c2ccccc2)nc2ccccc2c1=O)NCC1CCCO1` (centres undefined) to `O=C(CSc1nc2ccccc2c(=O)n1-c1ccc(F)cc1)NC1CC1`, the inhibition falls from 2.13% to 0.87%.

Going from `O=C(N/N=C/c1ccsc1)c1cc(O)cc(O)c1` to `COc1cccc(NC(=S)NC(=O)c2c(Cl)c(C)nn2C)c1`, the inhibition falls from 3.13% to -3.22%.

Compared with `CCOCCCNC(=O)c1cn(CC(C)C)c(=O)c2c1c1ccccc1n2C`, `O=C(NCCCc1ccccc1)c1cc(COc2c(F)cccc2F)on1` is lower in inhibition: 0.47% for the first, -0.18% for the second.

Compared with `Cc1ccc(N(CC(=O)NC2CCCCC2)C(=O)CCCC(=O)Nc2ccccn2)c(C)c1`, `CC1CCCCC1NC(=O)NC(=O)COC(=O)C1=NN(c2ccccc2)C(=O)CC1` (centres undefined) is higher in inhibition: -5.08% for the first, -3.28% for the second.

Compared with `CCOc1ccc(S(=O)(=O)N2CCCC(C(=O)N3CCC(C(N)=O)CC3)C2)cc1Cl` (centres undefined), `COC(=O)c1ccc(CSc2ccc(S(=O)(=O)N3CCCCC3)cn2)cc1` is lower in inhibition: -0.84% for the first, -1.32% for the second.

Going from `CCn1cc(CN2CCC(C(=O)Nc3cccc(-c4cccc(Cl)c4)c3)CC2)c(C)n1` to `O=C(Nc1cccc(Cl)c1)c1cncn1-c1ccc(F)cc1`, the inhibition falls from -1.53% to -4.38%.

Compared with `O=C(CC1Nc2ccccc2NC1=O)Nc1ccccc1` (centres undefined), `O=C1CN(C(=O)COc2c(Cl)cccc2Cl)c2ccccc2N1` is higher in inhibition: -11.2% for the first, -0.08% for the second.

Compared with `COc1ccc(NS(=O)(=O)c2cccc(C(=O)NCCc3ccc(S(N)(=O)=O)cc3)c2)cc1`, `COc1ccc(CCNC(=O)CSc2nc(-c3ccc(OC)c(OC)c3)ccc2C#N)cc1` is lower in inhibition: 0.92% for the first, -12.1% for the second.

First: CCOC(=O)/C(=N\Nc1ccccc1Cl)N(C)C1CCS(=O)(=O)C1 (centres undefined)
Second: COc1ccccc1C(=O)NC(CCSC)C(=O)N1CCN(C(C)=O)CC1 (centres undefined)
The inhibition of the first is higher: 6.62% for the first, -1.6% for the second.

Compared with `O=C(Nc1nnc(C2COc3ccccc3O2)o1)c1ccc(F)cc1` (centres undefined), `COc1ccc2c(c1)[C@H]1[C@H](CO2)[C@H](c2ccccc2)[C@]2(C)C(=O)Nc3cc(F)c(F)cc3C(=O)N12` is lower in inhibition: -3.93% for the first, -14.6% for the second.

Compared with `COc1ccc2c(c1)OC(O)(C(F)(F)C(F)F)CC2=O` (centres undefined), `CN(Cc1ccc(F)cc1Cl)S(=O)(=O)c1cccs1` is higher in inhibition: 0.29% for the first, 4.05% for the second.

First: Cc1cc(-c2ccccc2)nc(N2CCC(C(=O)NC34CC5CC(CC(C5)C3)C4)CC2)n1
Second: Cc1cc(OCC(=O)N2CCN(c3ncccn3)CC2)ccc1Cl
The inhibition of the first is higher: -0.18% for the first, -2.47% for the second.

First: CC(C)(C)c1ccc(CCC2OCC(CN3CCOCC3)O2)cc1 (centres undefined)
Second: CCOc1ccc(-n2cnnn2)cc1S(=O)(=O)N1CCC(C)CC1C (centres undefined)
The inhibition of the first is lower: -1.79% for the first, 3.81% for the second.

Compared with `COc1cccc(NC(=O)N2C3CCCC2CC(NC(C)=O)C3)c1` (centres undefined), `COc1ccc(C2CC(c3cccs3)Nc3nnnn32)cc1` (centres undefined) is higher in inhibition: -0.11% for the first, 0.92% for the second.

First: O=C(/C=C/c1cccc(C(F)(F)F)c1)N1CCN(c2ccccn2)CC1
Second: O=C(COc1ccc2ccccc2c1)N1CCN(C(=O)c2cccs2)CC1
The inhibition of the first is lower: -2.76% for the first, 1.27% for the second.

First: Cc1ccc(CNC(=O)CCNS(=O)(=O)c2ccc(Br)s2)cc1
Second: CCCCCOc1ccc(/C=C/C(=O)NCCc2nc3ccccc3[nH]2)cc1OC
The inhibition of the first is higher: 0.04% for the first, -8.82% for the second.

Compared with `O=C(O)c1ccccc1NC(=S)NC(NC(=O)c1ccccc1[N+](=O)[O-])C(Cl)(Cl)Cl` (centres undefined), `Cc1ccccc1Nc1nc(N)nc(CSc2ccccc2)n1` is lower in inhibition: 2.28% for the first, -4.27% for the second.

Compared with `NC(=O)C1(N2CCCCC2)CCN(C2CC(=O)N(Cc3ccc(N4CCCC4=O)cc3)C2=O)CC1` (centres undefined), `COc1cnn(-c2ccc([N+](=O)[O-])cc2)c(=O)c1Cl` is higher in inhibition: 2.22% for the first, 3.8% for the second.

First: COCCNc1nc2nonc2nc1N1CCCC1c1nccs1 (centres undefined)
Second: Cc1cc(C)c2c(n1)sc1c(=O)n(-c3ccccc3)c(=O)[nH]c12
The inhibition of the first is higher: 1.24% for the first, -3.16% for the second.

With `O=c1[nH]c2cccnc2n1-c1ccc([N+](=O)[O-])cc1` the inhibition was -1.44%.

For `CCN1C(=O)/C(=C2/Sc3ccccc3N2CCCS(=O)(=O)O)SC1=S`, the inhibition was 14.2% (active).
For `Cc1ccc(N2CCN(C3=NC(=O)/C(=C\c4cccs4)S3)CC2)cc1`, the inhibition was 29% (active).
With `O=C(CCn1c(SCC(=O)c2ccccc2)nc2ccccc2c1=O)NCc1ccc(F)cc1` the inhibition was 33.2% (active).
In the case of `CN(CCOc1ccccc1)C(=O)c1cc(COc2c(F)cccc2F)on1`, the inhibition is reported as 17.4% (active).
With `COc1cccc(NC(=O)N2CCCC2C(=O)NC2CCCCC2)c1` (centres undefined) the inhibition was 15.1% (active).
In the case of `CCOc1ccccc1N1CCN(C(=O)c2ccc3[nH]c(C)c(C)c3c2)CC1`, the inhibition is reported as 14.2% (active).
For `COc1ccccc1C(=O)NC(CCSC)C(=O)N1CCN(C/C=C/c2ccccc2)CC1` (centres undefined), the inhibition was 18.2% (active).
In the case of `O=c1[nH]n(-c2ccc([N+](=O)[O-])cc2)c(=O)c2ccccc12`, the inhibition is reported as 22.9% (active).
